“And” between values parts separate entries of the source, which are not always exact repeats. Identical values can stand only once. The source made the active and inactive calls. The calls were made as follows: active = hit-call score of the fitted dose curve at least 0.9, where 1 is the maximum; inactive = score below 0.9.

The assay has as its system NCBI gene 447152. The assay is described as follows: CCTE_GLTED_xIYD: CCTE's Xenopus Iodotyrosine Deiodinase (xIYD) Inhibition Assay, Great Lakes Toxicology and Ecology Division (GLTED) Lab. Here is the method: CCTE_GLTED_xIYD is a cell-free, single-readout assay that uses Xenopus (frog) iodotyrosine deiodinase (xIYD) enzyme from liver microsomes. Assay is based on iodide release measured by the Sandell-Kolthoff method and is run in 96-well plate format with assay plates run in triplicate (n=3) with measurements taken at 3 hours after chemical dosing. Platewise-normalization was used based on positive control (3-Nitro-L-tyrosine, MNT) and negative/solvent controls (DMSO, NaOH).CCTE_GLTED_xIYD is the assay component measured from the CCTE_GLTED_xIYD assay. It measures substrate involved in regulation of catalytic activity using spectrophotometry. The assay measures the deiodination activity of Xenopus (frog) IYD on the substrate monoiodotyrosine (MIT). After 3h incubation of substrate, enzyme, and test chemical, the components are applied to a 96-well Dowex column. Free iodide is not retained by the column and is separated from interfering assay components. The free iodide is measured by the Sandell-Kolthoff reaction in which the rate of reduction of cerium (Ce+4 to Ce+3) by arsenic (As+3 to As+5) is increased by the presence of iodide. This is observed as the loss of yellow color in the reaction and the quantified by the change in absorbance at 420 nm. The change in reaction rate is proportional to the amount of iodide present.Data from the assay component CCTE_GLTED_xIYD was analyzed at the assay endpoint CCTE_GLTED_xIYD in the positive analysis fitting direction relative to DMSO as the negative control and baseline of activity. Using a type of enzyme reporter, loss-of-signal activity can be used to understand iodotyrosine deiodinase activity. To generalize the intended target to other relatable targets, this assay endpoint is annotated to the 'dehalogenase' intended target family, where the subfamily is 'iodotyrosine deiodinase'.
Human transthyretin (TTR) assay, developed at Great Lakes Toxicology and Ecology Division (GLTED) within the EPA's Center for Computational Toxicology and Exposure (CCTE), is designed to test the chemicals' ability to displace T4 from the TTR protein. TTR (0.125uM) is incubated in presence of test chemical for 2 hours during which disrupting chemicals displace ANSA from the TTR protein. Results read fluorescence at 380 excitation and 475 emission.
For `O=C(O)C(F)(F)C(F)(F)C(F)(F)C(F)(F)C(F)(F)C(F)(F)C(F)(F)C(F)(F)C(F)(F)C(F)(F)F`, the AC50 (as a rule, the concentration giving half of the maximal activity seen) was 35.9 µM (active).
For `O=S(=O)(O)C(F)(F)C(F)(F)C(F)(F)C(F)(F)C(F)(F)C(F)(F)C(F)(F)C(F)(F)F`, the AC50 is 36.4 µM (active) and 27.5 µM (active).
The same measure for `O=C(O)C(F)(F)C(F)(F)C(F)(F)C(F)(F)C(F)(F)C(F)(F)C(F)(F)C(F)(F)F`: 39.2 µM (active); for `O=C(O)C(F)(F)C(F)(F)C(F)(F)C(F)(F)C(F)(F)C(F)(F)C(F)(F)C(F)(F)C(F)(F)F`: 73.7 µM (active).
To `NS(=O)(=O)C(F)(F)C(F)(F)C(F)(F)C(F)(F)C(F)(F)C(F)(F)C(F)(F)C(F)(F)F` belongs 61.2 µM (active).

(Values after PubChem BioAssay AID2284323 (EPA ToxCast).)
